Compounds with a hit are over-represented: about 0.74% of the library has one in this group of screens.
GRP78 ERSR act: ER stress response induction in glioma. U87-MG GRP78 promoter luciferase reporter, 16 h. Potency, µM, for the others: at the top dose activation, most hits filed as activators. AID 602332. hit rate 0.02% among 420,000; further: potency means the concentration at half of the fitted maximal effect; series mostly up to about 76 µM; % of control where 0% means no effect; nearly all actives have a fitted effect of over 35% in size
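Stably transfected U87-MG glioma cells carrying a GRP78-based luciferase sensor; 16 h compound incubation. Luminescence end-point read 10 min after Bright-Glo addition at room temperature.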
LDHA block: inhibitors of human lactate dehydrogenase A; hit rate 0.15% among 480,000; activity change, % (values are at about 110 or 230 µM); P00338; purified LDHA, NADH/diaphorase-resazurin fluorescence; stronger effect = lower value; in the data active means activity change below about -30%; inconclusive means mostly about -25% to -30%;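 further: plate controls were DMSO wells for no effect and wells without enzyme for full effect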
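Enzyme activity of human lactate dehydrogenase 5 (2 nM; 0.06 mM NADH, 0.2 mM pyruvate, 5 min, RT) is measured via a resazurin/diaphorase fluorescence readout of residual NADH.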
Vif-A3G inh: inhibitors of Vif-APOBEC3G interaction; HeLa A3G-eYFP + Vif (tagged APOBEC3G with the HIV-1 protein that degrades it), YFP fluorescence, overnight; Potency, µM (titrated, usually from 46.1 µM), for inactives: at the highest dose activity, negative = active, actives largely listed as inhibitors; hit rate 0.076% among 410,000; AID 602310; further: potency means the concentration at half of the fitted maximal effect; on the % scale 0 is the no-effect control and ±100 the full control effect; nearly all actives have a fitted effect of over 60% in size
Target sequence (Q9HC16 whole entry, looked up): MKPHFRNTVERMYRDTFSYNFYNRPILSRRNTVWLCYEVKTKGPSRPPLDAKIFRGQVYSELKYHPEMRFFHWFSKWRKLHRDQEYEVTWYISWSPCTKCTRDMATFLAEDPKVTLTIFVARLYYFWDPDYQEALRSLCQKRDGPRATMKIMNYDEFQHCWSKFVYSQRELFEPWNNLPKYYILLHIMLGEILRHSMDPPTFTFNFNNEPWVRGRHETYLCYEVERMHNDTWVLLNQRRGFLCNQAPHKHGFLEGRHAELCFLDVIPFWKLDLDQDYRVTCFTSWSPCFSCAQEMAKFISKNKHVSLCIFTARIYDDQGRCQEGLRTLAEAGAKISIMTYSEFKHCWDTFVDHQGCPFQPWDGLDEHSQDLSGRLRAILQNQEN
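Read-out is eYFP fluorescence (Ex 488/Em 500-530) from Vif-expressing HeLa A3G-eYFP cells; more signal means A3G escaped Vif-mediated degradation. Cells plated overnight, compound pinned in, incubated overnight at 37 deg C.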
Vif-A3F inh: blocks the Vif interaction with APOBEC3F; HeLa A3F-eYFP + Vif (tagged APOBEC3F with the HIV-1 protein that degrades it), YFP fluorescence increase; AID 602313; Potency, µM (top dose mostly 46.1 µM), for inactives: top-dose activity, negative = active; hit rate 0.2% among 390,000; further: potency means the concentration at half of the fitted maximal effect; % of control where 0% means no effect; nearly all actives have a fitted effect of over 65% in size
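HeLa cells stably expressing Vif plus C-terminally eYFP-tagged A3F were seeded, incubated overnight at 37 deg C, dosed with compound, incubated overnight again at 37 deg C. Yellow fluorescence (Ex 488/Em 500-530) reported blocked Vif-mediated A3F-eYFP degradation.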
PINK1 modulator: modulators of PINK1 expression | PINK1 immunofluorescence, high-content cytometry, 24 h | Potency, µM (highest dose often 76.6 µM), without a hit: at the top dose activation (PINK1 increase), most hits filed as activators | hit rate 0.2% among 410,000 | AID 624263; active means well fitted activation curve with a large enough effect; inconclusive means small, poorly fitted or top-dose-only effect; cell line not stated here; further: potency means the concentration at half of the fitted maximal effect; % of control where 0% means no effect; nearly all actives have a fitted effect of over 65% in size
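Compound titrations (5 concentrations, 24 h) on a stable cell line; DMSO and CCCP controls. Endpoint: fixed-cell PINK1 immunofluorescence with mitochondrial, cell and nuclear markers, scanned by microplate cytometer.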
Akt phos inh: inhibitors of Akt phosphorylation; activity change, % for hits at 50 µM; Neuro2A IGF-stimulated pAkt S473 HTRF, 20 min; stronger effect = lower value; hit rate 0.32% among 360,000; in the data active means activity change below about -80%; inconclusive means mostly about -51% to -80%; further: on the % scale 0 is the no-effect control and ±100 the full control effect
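Neuro2A cells in DMEM with 0.5% FBS, overnight at 37 deg C, given compound at single 50 µM final, then IGF (6 nM final) for 20 min at 37 deg C. Lysed; phospho-Akt Ser473 by HTRF after 24 h, 665/615 ratio.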
An asterisk follows results filed as active; ! = not confirmed by another sample; [ ] = remark or other dose. Unless noted, the call rests on the fitted dose curve; in most records, active means well fitted curve in the direction sought with a large enough effect; inconclusive means small, poorly fitted or top-dose-only effect, or another doubt; inactive means no such curve, though single readings can be large; an effect the other way counts as inactive or inconclusive.

`Cc1ccc(C(=O)CCC(=O)OCC(=O)Nc2ccccc2SCC#N)cc1` gave GRP78 ERSR act -1%, LDHA block -2, Vif-A3G inh -13%, Vif-A3F inh 13µM*, PINK1 modulator 1% and Akt phos inh inactive.
`N#Cc1c(N)n(Cc2ccccc2)c(=O)c2cc([N+](=O)[O-])ccc12` gave GRP78 ERSR act -1%, LDHA block -3, Vif-A3G inh -22%, Vif-A3F inh 3%, PINK1 modulator 7% and Akt phos inh inactive.
For COCc1n[nH]c(=S)n1Cc1ccc(Cl)cc1 the results were LDHA block 5.
`C/C=C/C=C/C(=O)NCc1cccc(OC)c1` gave LDHA block -1.
For CC(NC(=O)c1ccccc1NC(=O)c1nn(C)c(=O)c2ccccc12)c1ccccc1 (stereo not drawn) the results were LDHA block 4.
CCN(CC)S(=O)(=O)c1ccc(Oc2cccc(C)c2)c(NC(=O)c2ccccn2)c1 was read as LDHA block 4.
Cc1ccc(OCCC(=O)NC(CC(C)C)C(=O)N(C)C)cc1C (stereo not drawn) was read as LDHA block 8.
Screening Clc1ccccc1/C=N/NC1=Nc2cccc3cccc1c23 returned GRP78 ERSR act -2%, LDHA block 0, Vif-A3G inh inconclusive, Vif-A3F inh 5.6µM*, PINK1 modulator inconclusive and Akt phos inh inactive.
CC1CCN(S(=O)(=O)c2ccc(Oc3ccc([N+](=O)[O-])cc3)cc2)CC1 was read as GRP78 ERSR act 0%, LDHA block -7, Vif-A3G inh 0%, Vif-A3F inh -1%, PINK1 modulator 1%[38.3 µM] and Akt phos inh -81%*.
Screening O=C(N/N=C/c1ccc(Br)cc1)c1ccc(Br)o1 returned GRP78 ERSR act 4%, LDHA block -32*, Vif-A3G inh 0%, Vif-A3F inh -10%, PINK1 modulator 1% and Akt phos inh inactive.
For O=C(OCc1ccccc1)N1CCC2CC1c1cc(N3CCNCC3)ccc12 (stereo not drawn) the results were GRP78 ERSR act 4%, LDHA block -31*, Vif-A3G inh 1%, Vif-A3F inh -9%, PINK1 modulator 4% and Akt phos inh inactive.
For Cc1ccc2c(c1)c(/C=C/c1cc[n+](C)cc1)c(C)n2C the results were GRP78 ERSR act 0%, LDHA block 4, Vif-A3G inh inconclusive, Vif-A3F inh -91%, PINK1 modulator inconclusive and Akt phos inh inactive.
Cc1ccc(NC(=O)C(C#N)=C2CCCCCC2)c(C)c1 was read as LDHA block 1.
`O=C(Nc1cccc(Cl)c1)N(Cc1cccs1)c1ccccn1` gave LDHA block 8.
Cc1ccc(NC(=O)c2ccc(-n3cccn3)c([N+](=O)[O-])c2)cc1C was read as GRP78 ERSR act -6%, LDHA block -2, Vif-A3G inh -1%, Vif-A3F inh 6%, PINK1 modulator 7% and Akt phos inh -110%*.
CCCSc1nsc(NC(=O)Nc2ccc(F)cc2F)n1 was read as GRP78 ERSR act 4%, LDHA block -1, Vif-A3G inh 0%, Vif-A3F inh inconclusive, PINK1 modulator 13µM* and Akt phos inh inactive.
Screening O=C(Nc1ccc2c(c1)CCC2)c1ccc(Br)o1 returned GRP78 ERSR act 2%, LDHA block -2, Vif-A3G inh 0%, Vif-A3F inh 5%, PINK1 modulator 0% and Akt phos inh -114%*.
For Cc1cc(C)c(S(=O)(=O)n2ccc3ccccc32)c(C)c1 the results were GRP78 ERSR act -3%, LDHA block -2, Vif-A3G inh 2%, Vif-A3F inh 3%, PINK1 modulator 40µM* and Akt phos inh inactive.
Cc1cccc(C)c1OCCOCCN1CCN(C)CC1 was read as GRP78 ERSR act -3%, LDHA block -43*!, Vif-A3G inh 6%, Vif-A3F inh 2%, PINK1 modulator -2% and Akt phos inh inactive.
COc1ccc(C(=O)/C(C#N)=C\c2cccc(Cl)c2Cl)cc1 was read as LDHA block 11.
For COc1cccc(-c2nnc(SCC(=O)NCc3ccc4c(c3)OCO4)n2Cc2ccco2)c1 the results were GRP78 ERSR act -2%, LDHA block -2, Vif-A3G inh -3%, Vif-A3F inh 11%, PINK1 modulator -2% and Akt phos inh inactive.
CCCCN1C(=O)C2Cc3c([nH]c4ccccc34)CN2C1=S (stereo not drawn) was read as GRP78 ERSR act 2%, LDHA block 1, Vif-A3G inh 8.9µM*, Vif-A3F inh -528%, PINK1 modulator 5% and Akt phos inh inactive.
`c1ccc2c(NC3CCCC3)ncnc2c1` gave LDHA block 8.
Screening Cc1ccc(NC(=O)c2ccc(NCC3CCCO3)c([N+](=O)[O-])c2)cc1Cl (stereo not drawn) returned GRP78 ERSR act -4%, LDHA block -7, Vif-A3G inh -26%, Vif-A3F inh 11µM*, PINK1 modulator inconclusive and Akt phos inh inactive.
Clc1ccc(COc2ccccn2)cc1Cl was read as GRP78 ERSR act -6%, LDHA block -1, Vif-A3G inh -9%, Vif-A3F inh 0%, PINK1 modulator -2% and Akt phos inh -123%*.
CCN1/C(=C/C=C2/SC(=Nc3cccc4ncccc34)N(C)C2=O)Sc2ccccc21 was read as GRP78 ERSR act -2%, LDHA block -3, Vif-A3G inh -22%, Vif-A3F inh 3.5µM*, PINK1 modulator 4% and Akt phos inh inactive.
For CC1CCN(c2nc3c(c(=O)[nH]c(=O)n3C)n2CCSc2nc3ccccc3[nH]2)CC1 the results were LDHA block 7.
CCOc1ccc2nc(NC(=O)c3nc(SC)ncc3Cl)sc2c1 was read as GRP78 ERSR act -1%, LDHA block -1, Vif-A3G inh 2%, Vif-A3F inh -4% and PINK1 modulator 6%.
`CN(Cc1ccc(-c2ccc(Cl)cc2)o1)C(=O)CNC(=O)c1ccc(Cl)cc1Cl` gave LDHA block -4.
`CN(C)CCNc1ccc2ncn3c4ccc(O)cc4c(=O)c1c23` gave GRP78 ERSR act 0%, LDHA block 25, Vif-A3G inh inconclusive, Vif-A3F inh 25µM*, PINK1 modulator -2% and Akt phos inh inactive.
